We go through four compounds from PubChem BioAssay (EPA / NIEHS).

One may read the AC50 as the concentration at which the activity in the assay is half-maximal.

The source made the active and inactive calls. Rule for the calls: active = hit-call score of the fitted dose curve at least 0.9, where 1 is the maximum; inactive = score below 0.9.

In assay [1] the target is Bile acid receptor (Homo sapiens) (UniProt Q96RI1). As to the kind of experiment: ATG_IR1_CIS: Attagene CIS-FACTORIAL HepG2 Assay for human Nuclear Receptor Subfamily 1 Group H Member 4 (NR1H4), IR1 submotif (AID 2282946). The settings on record: IR1 reporter transcription, actives raise or lower the signal. The method, boiled down: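 HepG2 cells transiently transfected with multiplexed cis-element reporter units read endogenous transcription factor activity. After 24 h compound exposure, reporter mRNA was quantified by RT-PCR, fluorescent labelling, HpaI digestion and capillary electrophoresis; bidirectional fitting versus DMSO baseline.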

Assay [2] in a line: ATG_GRE_CIS: Attagene CIS-FACTORIAL HepG2 Assay for human Glucocorticoid Response Elements (GRE) (AID 2282947). Conditions: HepG2 GRE cis-reporter, Attagene multiplex mRNA; actives raise or lower the signal. In short, it runs like this: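 Reporter transcripts read by RT-PCR with capillary electrophoresis fluorescence after a 24 h chemical exposure of HepG2 cells transiently transfected with multiple cis-element reporter units. Gain or loss fitted against DMSO.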

Assay [3] is described as follows: ATG_ISRE_CIS: Attagene CIS-FACTORIAL HepG2 Assay for human Interferon Regulatory Factor 1 (IRF1) binding to an Interferon-Stimulated Response Element (ISRE) (AID 2282948). The settings on record: HepG2 ISRE cis-reporter (Attagene), mRNA transcription readout; actives raise or lower the signal. The method, boiled down:
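Read-out: fluorescent RT-PCR products resolved by capillary electrophoresis, reporting endogenous transcription factor activity via ISRE-driven reporter mRNA in transfected HepG2 cells dosed for 24 h; gain or loss fitted relative to DMSO.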

Assay [4] in a line: ATG_M_32_CIS: Attagene CIS-FACTORIAL HepG2 Assay for M32 Transcription Factor (Internal Marker) (AID 2282949).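 Note: background control marker of the multiplexed CIS panel rather than a real target.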 Conditions: HepG2 Attagene cis-factorial M32 reporter, mRNA; actives raise or lower the signal. In short, it runs like this:
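HepG2 human liver cells transiently transfected with cis-promoter-driven multiple reporter transcription units, dosed 24 h. Reporter mRNA quantified by RT-PCR, FAM-labelled primer extension, HpaI digest and capillary electrophoresis; bidirectional fit versus DMSO baseline.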

Assay [5] is described as follows: ATG_M_06_CIS: Attagene CIS-FACTORIAL HepG2 Assay for M06 Transcription Factor (Internal Marker) (AID 2282950). Conditions: HepG2 Attagene CIS-FACTORIAL M06 internal marker reporter; actives raise or lower the signal. The method, boiled down: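 Fluorescence-labelled RT-PCR products from cis-promoter reporter units, cut with HpaI and resolved by capillary electrophoresis, give the signal. Cells are human HepG2, dosed for 24 h. Serves as background control, fitted relative to DMSO.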

Assay [6] deals with Hypoxia-inducible factor 1-alpha (Homo sapiens) (UniProt Q16665). As to the kind of experiment: ATG_HIF1a_CIS: Attagene CIS-FACTORIAL HepG2 Assay for human Hypoxia Inducible Factor 1 (HIF1A) (AID 2282951). The settings on record: HepG2 Attagene cis-factorial HIF1a reporter transcription; actives raise or lower the signal. In short, it runs like this: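 HepG2 cells transiently transfected with multiplexed cis-promoter reporter units; reporter mRNA read 24 h after dosing by RT-PCR, 6-FAM primer-extension labelling, HpaI digestion and capillary electrophoresis. Bidirectional fit versus DMSO baseline.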

Assay [7] has as its target Hepatocyte nuclear factor 6 (Homo sapiens) (UniProt Q9UBC0). As to the kind of experiment: ATG_HNF6_CIS: Attagene CIS-FACTORIAL HepG2 Assay for human Hepatocyte Nuclear Factor 6 (HNF6) (AID 2282952). Conditions: HepG2 Attagene cis-factorial HNF6 reporter transcription; actives raise or lower the signal. In short, it runs like this:
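Readout: fluorescent reporter-transcript fragments resolved by capillary electrophoresis after RT-PCR, reflecting endogenous factor activity in transfected HepG2. Exposure 24 h. Gain or loss of signal fitted bidirectionally against DMSO.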

Assay [8] in a line: ATG_MRE_CIS: Attagene CIS-FACTORIAL HepG2 Assay for human Metal Responsive Element (MRE) (AID 2282954). Conditions: HepG2 MRE cis-reporter transcription, Attagene multiplex; actives raise or lower the signal. In short, it runs like this: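 Endogenous MRE-dependent transcription read as reporter mRNA in transiently transfected human HepG2 cells at 24 h. RNA reverse-transcribed, PCR-amplified, labelled and resolved by capillary electrophoresis; gain or loss relative to DMSO.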

Assay [9] in a line: ATG_PBREM_CIS: Attagene CIS-FACTORIAL HepG2 Assay for human Phenobarbital-responsive Enhancer Module (PBREM) (AID 2282955). Conditions: HepG2 PBREM cis-reporter, Attagene multiplexed transcription; actives raise or lower the signal. In short, it runs like this:
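HepG2 cells transiently transfected with multiple cis-regulated reporter transcription units; endogenous factor activity at the PBREM element measured as reporter mRNA 24 h after dosing, via RT-PCR and capillary electrophoresis of fluorescent fragments; bidirectional fitting versus DMSO.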

Assay [10] has as its target Paired box protein Pax-6 (Homo sapiens) (UniProt P26367). Briefly: ATG_Pax6_CIS: Attagene CIS-FACTORIAL HepG2 Assay for human Paired Box 6 (PAX6) (AID 2282956). Conditions: HepG2 CIS-FACTORIAL PAX6 reporter transcription, RNA readout; actives raise or lower the signal. The method, boiled down:
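Readout: reporter transcript fluorescence after RT-PCR and capillary electrophoresis. Cells: HepG2, transiently transfected with cis-regulated MRTUs. Exposure 24 h. Gain or loss of signal fitted bidirectionally relative to DMSO.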

A short description of assay [11]: ATG_PXRE_CIS: Attagene CIS-FACTORIAL HepG2 Assay for human Pregnane X Receptor Element (PXRE) (AID 2282957). Conditions: HepG2 Attagene CIS-FACTORIAL PXRE reporter, mRNA; actives raise or lower the signal. In short, it runs like this:
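Read-out: fluorescence of reporter-specific RT-PCR products resolved by capillary electrophoresis, fitted bidirectionally relative to DMSO. Human HepG2 liver cells carried transfected cis-promoter reporter units and were exposed to chemicals for 24 h.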

The nature of assay [12]: ATG_PPRE_CIS: Attagene CIS-FACTORIAL HepG2 Assay for human Peroxisome Proliferator-activated Response Element (PPRE) (AID 2282958). Conditions: HepG2 PPRE cis-element reporter, Attagene transcription factor profiling; actives raise or lower the signal. In short, it runs like this: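 HepG2 cells transiently transfected with multiplexed cis-element reporter units measure endogenous transcription factor activity. After 24 h compound exposure, reporter mRNA is quantified by RT-PCR, 6-FAM labeling, HpaI digestion and capillary electrophoresis; bidirectional fits are made against DMSO baseline.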

The nature of assay [13]: ATG_Sox_CIS: Attagene CIS-FACTORIAL HepG2 Assay for human SRY-box transcription factor (SOX) (AID 2282960). The settings on record: HepG2 Attagene cis-factorial SOX reporter, mRNA; actives raise or lower the signal. In short, it runs like this: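 HepG2 cells transiently transfected with cis-element-driven multiple reporter transcription units, dosed 24 h; reporter mRNA measured by RT-PCR, FAM labelling, HpaI digestion and capillary electrophoresis. Bidirectional fit versus DMSO baseline.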

The target of assay [14] is Transcription factor Sp1 (Homo sapiens) (UniProt P08047). As to the kind of experiment: ATG_Sp1_CIS: Attagene CIS-FACTORIAL HepG2 Assay for human Specificity Protein 1 (Sp1) (AID 2282961). The settings on record: HepG2 Sp1 cis-reporter transcription, actives raise or lower the signal. The method, boiled down: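 HepG2 cells transiently transfected with multiple reporter transcription units driven by cis-regulatory elements; Sp1-responsive reporter mRNA measured 24 h after dosing by RT-PCR and capillary electrophoresis fluorescence, fitted bidirectionally against DMSO baseline.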

Assay [15] can be described thus: ATG_SREBP_CIS: Attagene CIS-FACTORIAL HepG2 Assay for human Sterol Regulatory Element Binding (SREBP) (AID 2282962). The settings on record: HepG2 Attagene cis-factorial SREBP reporter, mRNA; actives raise or lower the signal. In short, it runs like this: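 Readout: fluorescent reporter-transcript peaks resolved by capillary electrophoresis after RT-PCR. Cells were human HepG2 carrying transfected cis-promoter reporter constructs, dosed for 24 h. Gain or loss of signal was fitted against DMSO controls.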

The target in assay [16] is Signal transducer and activator of transcription 3 (Homo sapiens) (UniProt P40763). As to the kind of experiment: ATG_STAT3_CIS: Attagene CIS-FACTORIAL HepG2 Assay for human Signal Transducer and Activator of Transcription 3 (STAT3) (AID 2282963). The settings on record: HepG2, Attagene cis-factorial STAT3 reporter transcription; actives raise or lower the signal. The method, boiled down:
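Readout is reporter transcript quantified by RT-PCR and capillary electrophoresis, with 6-FAM primer extension and HpaI digestion. Total RNA is taken 24 h after dosing transiently transfected HepG2 carrying cis-regulated reporter units. Bidirectional fit against DMSO.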

Assay [17] is described as follows: ATG_TA_CIS: Attagene CIS-FACTORIAL HepG2 Assay for human TA Basal Promoter (AID 2282964). Conditions: HepG2 Attagene CIS-factorial TA basal promoter reporter; actives raise or lower the signal. In short, it runs like this: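 Multiplexed mRNA reporter assay, HepG2, 24 h. Reporter cDNA amplified, 6-FAM primer-extended, HpaI-cut, CE-sized; DMSO = negative control and baseline.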

The nature of assay [18]: ATG_TCF_b_cat_CIS: Attagene CIS-FACTORIAL HepG2 Assay for human T-Cell-Factor with beta-catenin (TCF/b-cat) (AID 2282965). The settings on record: HepG2 TCF/beta-catenin cis-reporter transcription, actives raise or lower the signal. The method, boiled down: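 Endogenous TCF/LEF activity read as reporter transcript level via RT-PCR and capillary electrophoresis fluorescence in transfected HepG2, 24 h exposure; gain or loss of signal fitted against DMSO controls.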

Assay [19] deals with Heat shock factor protein 1 (Homo sapiens) (UniProt Q00613). Briefly: ATG_HSE_CIS: Attagene CIS-FACTORIAL HepG2 Assay for human Heat Shock Transcription Factor 1 (HSE) (AID 2282953). The settings on record: HepG2 HSE cis-reporter, Attagene RNA transcription; actives raise or lower the signal. In short, it runs like this: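 After a 24 h incubation with test chemical, transfected HepG2 cells were harvested for RNA; reporter transcripts were measured by RT-PCR and capillary electrophoresis. Values reflect gain or loss of signal relative to DMSO.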

The nature of assay [20]: ATG_RORE_CIS: Attagene CIS-FACTORIAL HepG2 Assay for human RAR-related Orphan Receptor Element (RORE) (AID 2282959). The settings on record: HepG2 Attagene cis-factorial RORE reporter, mRNA; actives raise or lower the signal. The method, boiled down: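 HepG2 cells transiently transfected with multiple cis-element reporter transcription units, exposed to chemical for 24 h. Reporter mRNA quantified by RT-PCR, 6-FAM primer-extension labeling, HpaI digestion and capillary electrophoresis; bidirectional fit versus DMSO baseline.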

Chain of Hepatocyte nuclear factor 6 (Homo sapiens) (Q9UBC0 whole entry, looked up, the tested form may be a part): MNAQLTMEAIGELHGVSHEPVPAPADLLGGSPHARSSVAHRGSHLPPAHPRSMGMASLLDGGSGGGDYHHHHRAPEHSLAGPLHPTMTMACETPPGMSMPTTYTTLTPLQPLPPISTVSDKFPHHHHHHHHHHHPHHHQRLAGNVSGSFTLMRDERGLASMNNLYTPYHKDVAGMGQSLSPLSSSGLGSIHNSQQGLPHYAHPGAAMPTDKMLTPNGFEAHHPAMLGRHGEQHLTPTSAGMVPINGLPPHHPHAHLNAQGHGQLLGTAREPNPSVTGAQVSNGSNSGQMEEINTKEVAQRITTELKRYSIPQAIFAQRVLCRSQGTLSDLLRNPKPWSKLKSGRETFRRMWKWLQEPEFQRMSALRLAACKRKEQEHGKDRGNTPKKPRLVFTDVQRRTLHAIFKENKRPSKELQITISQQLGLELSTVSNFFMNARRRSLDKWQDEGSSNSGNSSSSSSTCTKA
Chain of Signal transducer and activator of transcription 3 (Homo sapiens) (P40763 whole entry, looked up): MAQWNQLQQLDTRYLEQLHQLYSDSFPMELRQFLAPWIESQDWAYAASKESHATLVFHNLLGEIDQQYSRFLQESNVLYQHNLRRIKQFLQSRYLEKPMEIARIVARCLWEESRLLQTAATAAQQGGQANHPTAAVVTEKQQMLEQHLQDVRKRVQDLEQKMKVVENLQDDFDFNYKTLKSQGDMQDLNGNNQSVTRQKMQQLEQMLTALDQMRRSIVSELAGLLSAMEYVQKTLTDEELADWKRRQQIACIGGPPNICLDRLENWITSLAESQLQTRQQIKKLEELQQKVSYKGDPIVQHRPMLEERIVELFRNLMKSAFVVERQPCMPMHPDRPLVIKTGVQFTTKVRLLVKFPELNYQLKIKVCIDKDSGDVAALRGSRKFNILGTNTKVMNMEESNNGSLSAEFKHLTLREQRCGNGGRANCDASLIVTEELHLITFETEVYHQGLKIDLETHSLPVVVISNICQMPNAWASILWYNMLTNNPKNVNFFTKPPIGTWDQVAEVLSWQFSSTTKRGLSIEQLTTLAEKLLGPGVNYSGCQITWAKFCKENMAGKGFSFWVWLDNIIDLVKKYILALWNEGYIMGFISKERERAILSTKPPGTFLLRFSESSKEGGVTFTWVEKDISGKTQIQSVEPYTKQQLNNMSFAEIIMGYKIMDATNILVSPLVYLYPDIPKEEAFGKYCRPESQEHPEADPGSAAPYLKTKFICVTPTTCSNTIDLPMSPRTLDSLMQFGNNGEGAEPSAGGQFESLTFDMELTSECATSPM
Chain of Paired box protein Pax-6 (Homo sapiens) (P26367 whole entry, looked up): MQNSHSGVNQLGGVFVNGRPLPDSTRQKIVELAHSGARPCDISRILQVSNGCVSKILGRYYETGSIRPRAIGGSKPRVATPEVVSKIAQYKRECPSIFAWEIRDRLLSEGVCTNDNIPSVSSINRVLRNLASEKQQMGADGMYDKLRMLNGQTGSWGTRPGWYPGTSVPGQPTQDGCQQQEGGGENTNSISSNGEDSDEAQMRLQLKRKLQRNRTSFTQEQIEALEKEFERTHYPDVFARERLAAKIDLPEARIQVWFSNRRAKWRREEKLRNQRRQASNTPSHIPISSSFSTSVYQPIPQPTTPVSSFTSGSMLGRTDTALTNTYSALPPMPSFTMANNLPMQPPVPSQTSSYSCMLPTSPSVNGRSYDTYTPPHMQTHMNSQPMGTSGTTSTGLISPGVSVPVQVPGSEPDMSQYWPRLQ
Chain of Bile acid receptor (Homo sapiens) (Q96RI1 whole entry, looked up): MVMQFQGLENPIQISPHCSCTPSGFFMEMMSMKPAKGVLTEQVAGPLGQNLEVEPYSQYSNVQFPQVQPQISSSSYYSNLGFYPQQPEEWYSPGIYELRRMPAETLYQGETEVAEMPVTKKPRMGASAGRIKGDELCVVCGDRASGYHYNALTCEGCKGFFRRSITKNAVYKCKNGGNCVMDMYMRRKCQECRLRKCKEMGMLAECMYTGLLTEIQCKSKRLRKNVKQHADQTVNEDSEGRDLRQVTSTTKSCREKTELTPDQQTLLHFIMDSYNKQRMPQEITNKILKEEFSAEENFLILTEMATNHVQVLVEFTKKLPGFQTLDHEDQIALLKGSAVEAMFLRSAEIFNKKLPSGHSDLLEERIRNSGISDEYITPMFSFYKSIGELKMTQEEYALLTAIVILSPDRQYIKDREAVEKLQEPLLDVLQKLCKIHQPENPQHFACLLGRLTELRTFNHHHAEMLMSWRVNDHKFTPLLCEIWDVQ
Chain of Hypoxia-inducible factor 1-alpha (Homo sapiens) (Q16665 whole entry, looked up): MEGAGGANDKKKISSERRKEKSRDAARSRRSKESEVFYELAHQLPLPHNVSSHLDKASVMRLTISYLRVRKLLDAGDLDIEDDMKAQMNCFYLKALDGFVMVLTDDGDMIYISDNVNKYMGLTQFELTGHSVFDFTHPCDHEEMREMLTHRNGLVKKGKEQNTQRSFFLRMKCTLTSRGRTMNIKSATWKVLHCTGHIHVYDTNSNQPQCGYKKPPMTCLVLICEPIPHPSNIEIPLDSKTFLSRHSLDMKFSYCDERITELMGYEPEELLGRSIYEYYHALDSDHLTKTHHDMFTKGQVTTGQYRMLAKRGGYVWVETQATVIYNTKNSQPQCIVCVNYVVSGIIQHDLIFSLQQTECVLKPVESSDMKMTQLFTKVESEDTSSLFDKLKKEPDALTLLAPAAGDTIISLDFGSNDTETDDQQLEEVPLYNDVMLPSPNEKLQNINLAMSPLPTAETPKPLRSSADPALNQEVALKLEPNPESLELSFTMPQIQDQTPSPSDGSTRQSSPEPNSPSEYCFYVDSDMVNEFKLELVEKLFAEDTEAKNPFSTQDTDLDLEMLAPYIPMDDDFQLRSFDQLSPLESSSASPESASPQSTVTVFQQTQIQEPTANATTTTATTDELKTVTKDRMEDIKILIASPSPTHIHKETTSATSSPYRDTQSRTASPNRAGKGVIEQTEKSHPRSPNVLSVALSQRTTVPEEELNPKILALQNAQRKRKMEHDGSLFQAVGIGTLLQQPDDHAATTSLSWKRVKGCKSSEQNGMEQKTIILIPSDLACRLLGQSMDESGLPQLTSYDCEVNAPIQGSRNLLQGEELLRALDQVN
Chain of Transcription factor Sp1 (Homo sapiens) (P08047 whole entry, looked up): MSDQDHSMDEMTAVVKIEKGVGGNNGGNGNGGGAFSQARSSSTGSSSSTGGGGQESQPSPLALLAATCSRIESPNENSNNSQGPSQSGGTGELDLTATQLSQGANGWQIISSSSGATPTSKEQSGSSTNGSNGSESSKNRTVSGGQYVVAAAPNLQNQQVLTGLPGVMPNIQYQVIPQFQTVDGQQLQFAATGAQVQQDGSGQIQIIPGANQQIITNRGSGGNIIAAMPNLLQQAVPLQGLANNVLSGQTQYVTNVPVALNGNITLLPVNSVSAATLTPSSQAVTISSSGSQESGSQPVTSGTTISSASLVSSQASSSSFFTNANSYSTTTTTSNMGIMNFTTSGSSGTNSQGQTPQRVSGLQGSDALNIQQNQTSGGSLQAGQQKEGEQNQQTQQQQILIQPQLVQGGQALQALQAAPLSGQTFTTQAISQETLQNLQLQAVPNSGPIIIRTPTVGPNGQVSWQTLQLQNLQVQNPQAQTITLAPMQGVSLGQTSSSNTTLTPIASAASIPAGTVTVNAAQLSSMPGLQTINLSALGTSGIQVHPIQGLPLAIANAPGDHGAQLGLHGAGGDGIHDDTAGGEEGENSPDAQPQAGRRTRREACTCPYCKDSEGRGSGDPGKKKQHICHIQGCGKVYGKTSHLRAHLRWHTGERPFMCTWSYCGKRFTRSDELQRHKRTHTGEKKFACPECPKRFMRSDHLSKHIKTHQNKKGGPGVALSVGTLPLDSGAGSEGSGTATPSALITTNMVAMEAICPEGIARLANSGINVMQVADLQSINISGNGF
Chain of Heat shock factor protein 1 (Homo sapiens) (Q00613 whole entry, looked up): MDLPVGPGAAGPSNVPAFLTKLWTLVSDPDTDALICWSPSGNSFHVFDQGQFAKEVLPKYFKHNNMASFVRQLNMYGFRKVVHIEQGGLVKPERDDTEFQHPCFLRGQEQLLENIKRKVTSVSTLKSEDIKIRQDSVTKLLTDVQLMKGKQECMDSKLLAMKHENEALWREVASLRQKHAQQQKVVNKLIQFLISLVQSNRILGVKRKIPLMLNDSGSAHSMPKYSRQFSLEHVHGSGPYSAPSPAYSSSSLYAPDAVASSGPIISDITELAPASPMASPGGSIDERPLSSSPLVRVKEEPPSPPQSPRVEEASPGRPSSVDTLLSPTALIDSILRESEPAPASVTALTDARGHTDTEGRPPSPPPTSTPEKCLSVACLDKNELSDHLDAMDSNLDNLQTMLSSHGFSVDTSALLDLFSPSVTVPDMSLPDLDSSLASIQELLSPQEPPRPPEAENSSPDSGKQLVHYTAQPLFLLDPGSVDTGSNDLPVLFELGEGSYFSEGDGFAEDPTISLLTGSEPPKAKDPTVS

For the compound `O=C(C(Cl)Cl)N1CCOC12CCCCC2`, the AC50 in assay [1] is 5.74 µM (active); in assay [10], 13.1 µM (active); in assay [17], 12 µM (active). In addition, the compound was called inactive in assay [2], in assay [3], in [4], in assay [5], in [6] and in [7]. The compound was called inactive in assay [8], in assay [9], in [11], in assay [12], in assay [13] and in [14]. For the same compound, the compound was called inactive in assay [15], in [16] and in [18].

Take `O=C1c2cccc(O)c2C(=O)c2c(O)cc(CO)cc21`: the call in assay [1], in [2], in assay [3], in assay [4], in assay [5] and in assay [7] was inactive. The result in [19], in [8], in [10], in assay [20], in [13] and in assay [14] was inactive. The compound was called inactive in assay [15], in assay [16], in assay [17] and in [18]. The AC50 in assay [6] was 24 µM (active).

For `Nc1ccc(Oc2ccc(N)c(N)c2)cc1`, the compound was classed as inactive in [1], in [2], in assay [3], in assay [4], in assay [5] and in assay [6]. Further, the outcome in assay [7], in assay [8], in [10], in assay [11], in assay [14] and in assay [15] was inactive. Moreover, the compound was called inactive in [16], in [17] and in assay [18]. Further, the half-maximal activity concentration (AC50) in assay [20] is 27.5 µM (active).

As for `O=C1Nc2ccccc2C1(c1ccc(O)cc1)c1ccc(O)cc1`, the half-maximal activity concentration (AC50) is 148 µM (active) in assay [1]; 84.2 µM (active) in [3]; 57.2 µM (active) in [6]; 163 µM (active) in assay [19]; 70.4 µM (active) in assay [8]; 70.7 µM (active) in [10]. Moreover, the AC50 in assay [13] was 63.9 µM (active); in assay [15], 27.2 µM (active); in assay [17], 61.7 µM (active); in [18], 40.9 µM (active). Moreover, the compound was called inactive in assay [2], in [4], in assay [5], in assay [7], in assay [11] and in assay [20]. Further, the call in assay [14] and in [16] was inactive.
